# Laboratory results as given in PubChem BioAssay (NCI).
# Where “and” joins values, the source holds several entries; their conditions need not be identical. Equal entries are not always repeated. This is part of a sample that, as a whole, favours compounds with a hit. Of some 83,000 tested, about 20% had one in any assay.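 Activity criterion: percent growth below 10, measured after cells in 96-well plates were exposed to a single compound concentration for 48 hours.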 Unmarked numbers belong to inactive results. Calls of active or inactive are those of the source.
# Test system: MDA-MB-468 breast
# Test: NCI-60 one-dose screen, 48 h (100 = growth as untreated, 0 = no growth, -100 = all killed)
# Conditions: 10 µM unless noted
row,Compound,growth
1,CCCCCCCCCC[N+](C)(C)N,55.1%
2,N#C/C(=N\Nc1ccccc1)C(=O)Nc1cc(-c2ccccc2)nn1-c1ccccc1,-3.2% (active)
3,CN1CCN(c2ccc(Nc3nc(NCCCNS(=O)(=O)c4ccccc4)c4sccc4n3)cc2)CC1,30.3%
4,Nc1nc(N)c2c(n1)NC(c1cccc(Nc3ccnc4cc(C(F)(F)F)ccc34)c1)CC(c1ccc(Br)cc1)=N2 (stereo not given),41.9%
5,COc1ccc(C2Nc3nc(SC)nc(N)c3N=C3c4ccccc4CCC32)cc1 (stereo not given),102%
6,Nc1c(C(=O)Nc2ccccc2F)sc2nc3c(cc12)CCCC3,26.4%
7,CCOC(=O)c1cc2c(=O)oc3ccccc3c2oc1=O,88.2%
8,Cc1cccc(C)c1NC(=O)c1sc2nc3c(cc2c1N)C(=O)CCC3,34.3%
9,CN1CCN(Cc2ccc(NC(=O)c3ccc(C#Cc4c(N)ncc5ccc(F)cc45)cc3)cc2C(F)(F)F)CC1,-73.6% (active)
10,COc1cc2c(cc1OC)C(CC1(O)CCCCC1)N(S(=O)(=O)c1ccc(C)cc1)CC2 (stereo not given),44.4% [100 µM]
11,Cc1ccc2[nH]c(=S)n(-c3ccc(S(=O)(=O)Nc4ccc(Cl)nn4)cc3)c(=O)c2c1,107%
12,CC(=O)OC(OC(C)=O)C1CCCO1 (stereo not given),99.5%
13,O=C(O)COc1ccc(F)cc1,98.8%
14,Cc1ccc2c(c1)c1nc3cc(C)c(C)cc3nc1n2CCN(C)C,-2.86% (active)
15,Cc1cc(Cl)nc(N(CCCNc2ccnc3cc(Cl)ccc23)Cc2ccco2)n1,0.466% (active)
16,Cn1ccnc1C(=O)/C=C/c1ccc(NC(=O)Nc2ccc(F)cc2)cc1,6.47% (active)
17,NCCCNc1nc2ccc(Cl)cc2c2c(=O)c3cc(F)ccc3sc12,43.3%
18,CN(C(=S)S(=O)(=O)C12CC3CC(CC(C3)C1)C2)c1ccccc1,61.7%
19,COc1ccc(/C=C(\C#N)C(=O)N2c3ccccc3Sc3ccc(SC)cc32)cc1F,72.3%
20,O=C(c1ccc(Cl)cc1)C(NCCO)c1ccc(Cl)cc1 (stereo not given),84.1% and 114%

row,Compound,growth
1,COc1cc(CCCO)c(OC)c(OC)c1OC,104%
2,COC(=O)CNc1nc(N(C)O)nc(N(C)O)n1,30.6%
3,Cc1ccc(S(=O)(=O)NCCNc2nc(Nc3ccc(N4CCN(C)CC4)cc3)nc3ccsc23)cc1,94.1%
4,O=C(/C=C(/C=C/c1cccc2[nH]ccc12)OB(F)F)/C=C/c1cccc2[nH]ccc12,-57% (active)
5,N#Cc1c(N)c(C(=O)c2ccc3c(c2)OCCO3)n2c1CCCC2,35.5%
6,CC1(C)CC[C@]2(C(=O)NCCCCCCN(CCCN)CCCN)CC[C@]3(C)C(=CC[C@@H]4[C@@]5(C)CC[C@H](O)C(C)(C)[C@@H]5CC[C@]43C)[C@@H]2C1,98.6%
7,O=C(CCc1nnc2sc(Cc3ccccc3Cl)nn12)c1nc2ncccc2[nH]1,95.9%
8,CCOC(=O)c1sc(/N=C2\NC(=O)/C(=C/c3ccc(N4CCN(C)CC4)cc3)S2)nc1C,111%
9,NC(=S)N/N=C\c1nccc2c(N)cccc12,-18.6% (active)
10,N#CC1C(=O)SC2c3ccccc3C(=O)c3ccccc3C12 (stereo not given),89.4%
11,BrCCCOc1ccc(Oc2ccc(OCCCBr)cc2)cc1,97.5%
12,CN1C(=O)C(N=Nc2ccc([N+](=O)[O-])cc2)SC1=S (stereo not given),84.6% and 85.1%
13,COc1cc(C(=O)CCCl)ccc1O,94.7%
14,COc1cc2cc(Oc3ccc(NC(=O)Nc4ccc(Cl)c(Cl)c4)cc3)c(C)nc2cc1OC,-16.7% (active)
15,C[C@]12CC[C@@H]3c4cc(O)c(O)cc4CC[C@H]3[C@@H]1CC[C@@H]2O,72.1%
16,O=C(O)c1ccc(-c2nn(-c3ccc(C(=O)O)cc3)cc2/C=N/Nc2c(F)c(F)cc(F)c2F)cc1,117%
17,CC(C)(C)c1ccc(OCCCCCCN2CCNCC2)cc1,10.6%
18,O=c1c2cc(-c3ccc(F)cc3F)ccc2n(O)c(=O)n1-c1cccc(C(F)(F)F)c1,-0.858% (active)
19,COC1=CC(c2ccc[nH]2)=N/C1=C\c1[nH]c(C)c(CC(=O)OCc2ccccc2)c1CCC(=O)OCc1ccccc1,-31.2% (active)
20,CCn1cc(C(=O)O)c(=O)c2cc(F)c(N3CCN(CC(=O)Nc4ccc(/C(C)=N/OC)cc4)CC3)cc21,102%
